Data taken from PubChem BioAssay AID1159580 (chemical genetic matrix, 2015).
Out of some 5,500 compounds screened, about 2,000 (36%) were called active. Another 18% or so got no clear call; they are omitted. Cut-off read from the data, not from the text of the source: active = normalized growth mostly below about 0.91 (no sharp cut-off); inconclusive = no clear call, values can overlap the other calls; inactive = mostly above about 0.92. The list shows a part of the results.

Assay: chemical genetic growth profiling, strain panel (AID 1159580);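 note: tested at 20 µM; growth read once vehicle control cultures reached saturation at 30 °C; 1 = growth at the plate median or of vehicle wells; lower values mean less growth of the strain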
Conditions: growth OD

Measured: normalized growth

CC(C)c1ccc2c(c1)CCC1[C@](C)(CN)CCC[C@]21C (stereo partly specified)
active: S. cerevisiae deletion strains, locus YKL009W, strain mrt4, active compounds read low 0.868 | S. cerevisiae deletion strains, locus YKL190W, strain CNB1, active compounds read low 0.211 | S. cerevisiae deletion strains, locus YKR001C, strain vps1, active compounds read low 0.0635 | S. cerevisiae deletion strains, locus YLR058C, strain SHM2, active compounds read low 0.17 | S. cerevisiae deletion strains, locus YLR102C, strain apc9, active compounds read low 0.922 | S. cerevisiae deletion strains, locus YLR268W, strain sec22, active compounds read low 0.092 | S. cerevisiae deletion strains, locus YLR330W, strain CHS5, active compounds read low 0.262 | S. cerevisiae deletion strains, locus YLR342W, strain FKS1 (second series), active compounds read low 0.269 | S. cerevisiae deletion strains, locus YLR342W, strain FKS1, active compounds read low 0.836 | S. cerevisiae deletion strains, locus YLR370C, strain arc18, active compounds read low 0.865 | S. cerevisiae deletion strains, locus YLR371W, strain rom2, active compounds read low 0.286 | S. cerevisiae deletion strains, locus YLR418C, strain cdc73, active compounds read low 0.11 | S. cerevisiae deletion strains, locus YML016C, strain PPZ1, active compounds read low 0.513 | S. cerevisiae deletion strains, locus YML032C, strain rad52, active compounds read low 0.32 | S. cerevisiae deletion strains, locus YML124C, strain tub3, active compounds read low 0.198 | S. cerevisiae deletion strains, locus YMR078C, strain ctf18, active compounds read low 0.654 | S. cerevisiae deletion strains, locus YMR223W, strain ubp8, active compounds read low 0.177 | S. cerevisiae deletion strains, locus YMR263W, strain SAP30, active compounds read low 0.642 | S. cerevisiae deletion strains, locus YMR307W, strain GAS1, active compounds read low 0.16 | S. cerevisiae deletion strains, locus YNL067W, strain RPL9B, active compounds read low 0.62 | S. cerevisiae deletion strains, locus YNL071W, strain lat1, active compounds read low 0.737 | S. cerevisiae deletion strains, locus YNL128W, strain TEP1, active compounds read low 0.279 | S. cerevisiae deletion strains, locus YNL153C, strain GIM3, active compounds read low 0.262 | S. cerevisiae deletion strains, locus YNL233W, strain BNI4, active compounds read low 0.414 | S. cerevisiae deletion strains, locus YNL298W, strain CLA4, active compounds read low 0.839 | S. cerevisiae deletion strains, locus YNL307C, strain MCK1, active compounds read low 0.132 | S. cerevisiae deletion strains, locus YNL322C, strain KRE1, active compounds read low 0.599 | S. cerevisiae deletion strains, locus YNR052C, strain pop2, active compounds read low 0.0663 | S. cerevisiae deletion strains, locus YOL006C, strain TOP1, active compounds read low 0.139 | S. cerevisiae deletion strains, locus YOL147C, strain pex11, active compounds read low 0.0811 | S. cerevisiae deletion strains, locus YOR061W, strain CKA2, active compounds read low 0.417 | S. cerevisiae deletion strains, locus YOR069W, strain VPS5, active compounds read low 0.847 | S. cerevisiae deletion strains, locus YOR136W, strain idh2, active compounds read low 0.257 | S. cerevisiae deletion strains, locus YOR144C, strain elg1, active compounds read low 0.372 | S. cerevisiae deletion strains, locus YOR184W, strain ser1, active compounds read low 0.124 | S. cerevisiae deletion strains, locus YOR270C, strain vph1, active compounds read low 0.577 | S. cerevisiae deletion strains, locus YOR290C, strain snf2, active compounds read low 0.85 | S. cerevisiae deletion strains, locus YOR316C, strain cot1, active compounds read low 0.837 | S. cerevisiae deletion strains, locus YPL055C, strain LGE1, active compounds read low 0.404 | S. cerevisiae deletion strains, locus YPL241C, strain CIN2, active compounds read low 0.865 | S. cerevisiae deletion strains, locus YPR119W, strain clb2, active compounds read low 0.923 | S. cerevisiae deletion strains, locus YPR163C, strain tif3, active compounds read low 0.072 | S. cerevisiae deletion strains, locus YPR167C, strain met16, active compounds read low 0.731 | S. cerevisiae deletion strains, strain wtn01, active compounds read low 0.146 | S. cerevisiae strains, strain wild type, active compounds read low 0.255
inactive: S. cerevisiae deletion strains, locus YKL068W, active compounds read low 0.982 | S. cerevisiae deletion strains, locus YKL085W, strain MDH1 (second series), active compounds read low 0.978 | S. cerevisiae deletion strains, locus YKL085W, strain MDH1, active compounds read low 0.978 | S. cerevisiae deletion strains, locus YKL160W, strain elf1, active compounds read low 0.952 | S. cerevisiae deletion strains, locus YKR026C, strain gcn3, active compounds read low 1.02 | S. cerevisiae deletion strains, locus YKR091W, strain srl3, active compounds read low 1.01 | S. cerevisiae deletion strains, locus YLL001W, strain dnm1, active compounds read low 0.963 | S. cerevisiae deletion strains, locus YLL026W, active compounds read low 1.01 | S. cerevisiae deletion strains, locus YLL041C, strain sdh2, active compounds read low 1.02 | S. cerevisiae deletion strains, locus YLR027C, strain aat2, active compounds read low 0.978 | S. cerevisiae deletion strains, locus YLR039C, strain RIC1, active compounds read low 1.28 | S. cerevisiae deletion strains, locus YLR113W, strain HOG1, active compounds read low 0.999 | S. cerevisiae deletion strains, locus YLR221C, strain rsa3, active compounds read low 0.953 | S. cerevisiae deletion strains, locus YLR258W, strain gsy2, active compounds read low 0.948 | S. cerevisiae deletion strains, locus YLR262C, strain YPT6 (second series), active compounds read low 0.959 | S. cerevisiae deletion strains, locus YLR262C, strain YPT6, active compounds read low 1.1 | S. cerevisiae deletion strains, locus YLR320W, strain mms22, active compounds read low 0.899 | S. cerevisiae deletion strains, locus YLR357W, strain rsc2, active compounds read low 0.976 | S. cerevisiae deletion strains, locus YLR384C, strain iki3, active compounds read low 0.999 | S. cerevisiae deletion strains, locus YML120C, strain ndi1, active compounds read low 0.92 | S. cerevisiae deletion strains, locus YMR058W, strain fet3, active compounds read low 0.932 | S. cerevisiae deletion strains, locus YMR125W, strain sto1, active compounds read low 0.93 | S. cerevisiae deletion strains, locus YMR129W, active compounds read low 1.01 | S. cerevisiae deletion strains, locus YMR205C, strain PFK2, active compounds read low 0.933 | S. cerevisiae deletion strains, locus YMR231W, strain pep5, active compounds read low 1.03 | S. cerevisiae deletion strains, locus YNL183C, strain NPR1, active compounds read low 0.951 | S. cerevisiae deletion strains, locus YNL209W, strain ssb2, active compounds read low 0.975 | S. cerevisiae deletion strains, locus YNL248C, strain rpa49, active compounds read low 1.01 | S. cerevisiae deletion strains, locus YNL250W, strain rad50, active compounds read low 0.936 | S. cerevisiae deletion strains, locus YNL271C, strain bni1, active compounds read low 0.979 | S. cerevisiae deletion strains, locus YNL322C, strain KRE1 (second series), active compounds read low 1.01 | S. cerevisiae deletion strains, locus YNR049C, strain mso1, active compounds read low 1.03 | S. cerevisiae deletion strains, locus YOL012C, strain htz1 0.217 | S. cerevisiae deletion strains, locus YOR001W, strain rrp6, active compounds read low 1.02 | S. cerevisiae deletion strains, locus YOR070C, strain gyp1, active compounds read low 0.978 | S. cerevisiae deletion strains, locus YOR080W, strain dia2, active compounds read low 0.995 | S. cerevisiae deletion strains, locus YOR083W, strain WHI5, active compounds read low 0.904 | S. cerevisiae deletion strains, locus YOR106W, strain vam3, active compounds read low 0.92 | S. cerevisiae deletion strains, locus YOR231W, strain MKK1, active compounds read low 0.963 | S. cerevisiae deletion strains, locus YOR265W, strain rbl2, active compounds read low 0.999 | S. cerevisiae deletion strains, locus YPL051W, strain arl3, active compounds read low 0.988 | S. cerevisiae deletion strains, locus YPL078C, strain atp4, active compounds read low 0.896 | S. cerevisiae deletion strains, locus YPL106C, strain sse1, active compounds read low 0.939 | S. cerevisiae deletion strains, locus YPL240C, strain hsp82, active compounds read low 0.988 | S. cerevisiae deletion strains, locus YPL256C, strain CLN2, active compounds read low 0.979 | S. cerevisiae deletion strains, locus YPR141C, strain kar3, active compounds read low 0.92
